Reference: PubChem BioAssay (Tox21)
Results filed as inconclusive are left out. Calls of active or inactive are those of the source. The call rests on the fitted dose curve; in most records, active means well fitted curve in the direction sought with a large enough effect in the repeat runs; inconclusive means weak or mixed curves; inactive means no such curve, though single readings can be large; an effect the other way counts as inactive or inconclusive.

Legend:
[1] = target: Cytochrome P450 2D6 (Homo sapiens) (UniProt P10635); assay: Cytochrome P450 Family 2 Subfamily D Member 6 (CYP2D6) small molecule antagonists: luciferase reporter qHTS assay (AID 1671196); further: nearly all actives have a fitted effect of over 50% in size; further: potency means the concentration at half of the fitted maximal effect; on activity change, negative = inhibition: series mostly up to about 120 µM
Sequence of Cytochrome P450 2D6 (Homo sapiens) (P10635 whole entry, looked up): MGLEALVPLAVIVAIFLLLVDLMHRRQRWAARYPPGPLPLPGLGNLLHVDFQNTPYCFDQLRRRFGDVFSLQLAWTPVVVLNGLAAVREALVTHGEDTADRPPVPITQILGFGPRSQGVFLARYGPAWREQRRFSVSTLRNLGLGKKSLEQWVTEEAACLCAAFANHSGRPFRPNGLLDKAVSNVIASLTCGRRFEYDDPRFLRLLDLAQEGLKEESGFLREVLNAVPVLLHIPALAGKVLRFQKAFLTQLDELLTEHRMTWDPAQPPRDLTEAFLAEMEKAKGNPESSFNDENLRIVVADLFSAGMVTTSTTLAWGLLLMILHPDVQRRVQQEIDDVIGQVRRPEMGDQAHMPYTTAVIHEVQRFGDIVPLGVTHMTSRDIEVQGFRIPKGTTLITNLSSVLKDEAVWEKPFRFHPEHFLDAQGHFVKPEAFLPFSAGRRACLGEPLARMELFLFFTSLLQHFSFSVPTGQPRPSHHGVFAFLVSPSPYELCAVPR
How it was run: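 Cell-free P450-Glo system: CYP2D6 with proluciferin substrate was pre-incubated with compound for 10 min, then reacted with NADPH regeneration for 1 h at room temperature. Luciferin product was detected after 20 min, and data were reported as relative luminescence units.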

[2] = target: Cytochrome P450 2C19 (Homo sapiens) (UniProt P33261); assay: Cytochrome P450 Family 2 Subfamily C Member 19 (CYP2C19) small molecule antagonists: luciferase reporter qHTS assay (AID 1671197); further: nearly all actives have a fitted effect of over 65% in size; further: potency means the concentration at half of the fitted maximal effect; on activity change, negative = inhibition: series mostly up to about 120 µM
Sequence of Cytochrome P450 2C19 (Homo sapiens) (P33261 whole entry, looked up): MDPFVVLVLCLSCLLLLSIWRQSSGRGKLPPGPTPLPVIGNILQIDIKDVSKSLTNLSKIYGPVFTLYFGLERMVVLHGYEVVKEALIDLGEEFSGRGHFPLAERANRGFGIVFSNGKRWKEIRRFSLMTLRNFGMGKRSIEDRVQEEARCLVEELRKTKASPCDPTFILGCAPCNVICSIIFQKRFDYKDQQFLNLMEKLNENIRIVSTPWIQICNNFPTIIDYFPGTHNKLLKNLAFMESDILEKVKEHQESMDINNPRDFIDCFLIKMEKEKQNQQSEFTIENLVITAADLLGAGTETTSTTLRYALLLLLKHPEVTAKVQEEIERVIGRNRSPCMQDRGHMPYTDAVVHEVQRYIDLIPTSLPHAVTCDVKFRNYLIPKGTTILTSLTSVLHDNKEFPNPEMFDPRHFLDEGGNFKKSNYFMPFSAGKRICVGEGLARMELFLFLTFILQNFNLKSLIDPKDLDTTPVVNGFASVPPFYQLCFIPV
How it was run: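 Quantitative high-throughput screen of the Tox21 library using CYP2C19 with proluciferin substrate. Reaction: NADPH regeneration, 37C, 1 h, after 10 min compound preincubation at room temperature. Readout: luminescence.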

[3] = target: Cytochrome P450 2C9 (Homo sapiens) (UniProt P11712); assay: Cytochrome P450 Family 2 Subfamily C Member 9 (CYP2C9) small molecule antagonists: luciferase reporter qHTS assay (AID 1671198); further: nearly all actives have a fitted effect of over 50% in size; further: potency means the concentration at half of the fitted maximal effect; on activity change, negative = inhibition: series mostly up to about 120 µM
Sequence of Cytochrome P450 2C9 (Homo sapiens) (P11712 whole entry, looked up): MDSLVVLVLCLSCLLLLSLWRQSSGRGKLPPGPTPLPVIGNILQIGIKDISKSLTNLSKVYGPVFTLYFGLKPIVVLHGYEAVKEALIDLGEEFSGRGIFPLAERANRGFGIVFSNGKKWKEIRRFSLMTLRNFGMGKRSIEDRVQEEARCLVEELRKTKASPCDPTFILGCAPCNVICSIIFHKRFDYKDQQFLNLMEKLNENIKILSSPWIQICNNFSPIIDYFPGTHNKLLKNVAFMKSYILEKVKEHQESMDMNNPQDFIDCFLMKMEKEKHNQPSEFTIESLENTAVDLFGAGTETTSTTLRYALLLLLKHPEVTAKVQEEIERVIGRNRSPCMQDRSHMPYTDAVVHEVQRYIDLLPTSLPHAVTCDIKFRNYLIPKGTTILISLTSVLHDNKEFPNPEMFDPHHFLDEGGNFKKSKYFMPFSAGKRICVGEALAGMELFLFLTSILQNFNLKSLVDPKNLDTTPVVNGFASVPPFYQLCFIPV
How it was run: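 CYP2C9 activity was measured with a P450-Glo proluciferin substrate. Enzyme–substrate mix was held with compound for 10 min at room temperature, then NADPH regeneration solution was added for 1 h at 37C. Luciferin product was read as luminescence.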

[4] = target: Cytochrome P450 1A2 (Homo sapiens) (UniProt P05177); assay: Cytochrome P450 Family 1 Subfamily A Member 2 (CYP1A2) small molecule antagonists: luciferase reporter qHTS assay (AID 1671199); further: nearly all actives have a fitted effect of over 50% in size; further: potency means the concentration at half of the fitted maximal effect; on activity change, negative = inhibition: series mostly up to about 120 µM
Sequence of Cytochrome P450 1A2 (Homo sapiens) (P05177 whole entry, looked up): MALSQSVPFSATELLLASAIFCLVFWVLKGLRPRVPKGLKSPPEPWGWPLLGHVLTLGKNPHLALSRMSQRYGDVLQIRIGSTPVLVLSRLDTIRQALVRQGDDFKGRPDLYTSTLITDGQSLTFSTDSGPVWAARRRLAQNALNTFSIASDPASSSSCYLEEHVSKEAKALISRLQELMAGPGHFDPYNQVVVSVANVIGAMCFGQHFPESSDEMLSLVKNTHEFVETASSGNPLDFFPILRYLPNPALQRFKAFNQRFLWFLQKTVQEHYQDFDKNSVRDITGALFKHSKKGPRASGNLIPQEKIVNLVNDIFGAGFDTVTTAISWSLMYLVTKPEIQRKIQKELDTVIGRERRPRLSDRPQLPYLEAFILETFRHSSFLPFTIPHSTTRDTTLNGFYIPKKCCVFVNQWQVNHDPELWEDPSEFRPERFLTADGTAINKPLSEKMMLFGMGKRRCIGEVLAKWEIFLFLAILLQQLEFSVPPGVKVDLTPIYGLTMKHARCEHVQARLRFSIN
How it was run: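 P450-Glo CYP1A2 enzyme–proluciferin substrate mix with compound 10 min at room temperature, then NADPH regeneration 1 h at room temperature. Luciferin detection reagent added, luminescence read after 20 min; furafylline positive control.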

[5] = target: Voltage-gated inwardly rectifying potassium channel KCNH2 (Homo sapiens) (UniProt Q12809); assay: Human Ether-a-go-go-Related Gene (hERG) channel small molecule antagonists: fluorescence cell-based qHTS assay (AID 1671200); further: nearly all actives have a fitted effect of over 50% in size; further: potency means the concentration at half of the fitted maximal effect;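 on activity change, negative = inhibition: hERG-expressing U2OS cells given a thallium stimulus after FluxOR II dye loading; series mostly up to about 77 µM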
Sequence of Voltage-gated inwardly rectifying potassium channel KCNH2 (Homo sapiens) (Q12809 whole entry, looked up): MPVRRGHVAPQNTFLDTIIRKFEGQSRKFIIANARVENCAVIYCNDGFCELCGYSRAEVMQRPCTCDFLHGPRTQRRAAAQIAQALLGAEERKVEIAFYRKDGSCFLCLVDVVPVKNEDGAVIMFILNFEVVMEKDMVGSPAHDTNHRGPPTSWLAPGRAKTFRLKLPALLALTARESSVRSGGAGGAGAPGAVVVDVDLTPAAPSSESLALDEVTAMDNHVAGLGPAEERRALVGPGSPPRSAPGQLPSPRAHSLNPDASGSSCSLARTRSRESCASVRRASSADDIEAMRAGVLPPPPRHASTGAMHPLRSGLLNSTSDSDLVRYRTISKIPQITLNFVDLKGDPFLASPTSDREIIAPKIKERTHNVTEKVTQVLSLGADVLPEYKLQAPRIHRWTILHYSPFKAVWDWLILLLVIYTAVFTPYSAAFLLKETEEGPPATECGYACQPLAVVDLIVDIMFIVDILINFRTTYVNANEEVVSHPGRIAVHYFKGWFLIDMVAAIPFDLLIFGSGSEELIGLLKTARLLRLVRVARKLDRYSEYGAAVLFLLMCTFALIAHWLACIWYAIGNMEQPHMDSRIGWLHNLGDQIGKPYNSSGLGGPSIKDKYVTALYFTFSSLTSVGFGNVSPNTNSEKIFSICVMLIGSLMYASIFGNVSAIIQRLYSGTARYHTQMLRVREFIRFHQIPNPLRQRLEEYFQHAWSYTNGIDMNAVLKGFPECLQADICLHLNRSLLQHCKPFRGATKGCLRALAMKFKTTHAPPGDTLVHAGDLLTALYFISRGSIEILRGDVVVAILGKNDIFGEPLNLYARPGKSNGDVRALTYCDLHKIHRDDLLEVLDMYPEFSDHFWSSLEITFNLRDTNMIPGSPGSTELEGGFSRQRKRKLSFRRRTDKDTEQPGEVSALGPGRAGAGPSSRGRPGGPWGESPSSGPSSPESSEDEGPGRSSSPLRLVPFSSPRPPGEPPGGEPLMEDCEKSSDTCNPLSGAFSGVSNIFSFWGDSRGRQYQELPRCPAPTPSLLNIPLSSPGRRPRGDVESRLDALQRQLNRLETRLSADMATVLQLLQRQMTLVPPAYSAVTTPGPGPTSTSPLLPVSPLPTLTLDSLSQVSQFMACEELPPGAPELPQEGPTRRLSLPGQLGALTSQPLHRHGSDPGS
How it was run: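 Channel function was assessed by thallium flux. Cells seeded the previous day and kept at 37 C took up FluxOR II dye over 1 h in the dark at room temperature, then sat another 10 min before stimulation.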

[6] = target: Cytochrome P450 3A4 (Homo sapiens) (UniProt P08684); assay: Cytochrome P450 Family 3 Subfamily A Member 4 (CYP3A4) small molecule antagonists: luciferase reporter qHTS assay (AID 1671201)
Sequence of Cytochrome P450 3A4 (Homo sapiens) (P08684 whole entry, looked up): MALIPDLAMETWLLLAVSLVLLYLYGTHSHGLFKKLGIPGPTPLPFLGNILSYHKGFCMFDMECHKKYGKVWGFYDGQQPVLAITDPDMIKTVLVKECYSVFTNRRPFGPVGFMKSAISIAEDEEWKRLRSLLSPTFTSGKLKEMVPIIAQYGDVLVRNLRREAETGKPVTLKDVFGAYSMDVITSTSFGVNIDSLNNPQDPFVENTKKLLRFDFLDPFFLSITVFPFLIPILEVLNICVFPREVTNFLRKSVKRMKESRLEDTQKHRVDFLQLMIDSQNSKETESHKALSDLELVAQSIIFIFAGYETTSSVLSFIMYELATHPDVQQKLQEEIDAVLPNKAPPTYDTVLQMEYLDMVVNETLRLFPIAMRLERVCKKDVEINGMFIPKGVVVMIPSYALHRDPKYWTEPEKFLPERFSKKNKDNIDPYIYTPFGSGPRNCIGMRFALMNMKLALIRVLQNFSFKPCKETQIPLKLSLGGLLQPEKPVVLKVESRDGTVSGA
How it was run: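 Compounds in DMSO were pin-transferred onto CYP3A4 enzyme-substrate mix and held 10 min at room temperature. NADPH regenerating solution started the reaction for 1 h; luciferin detection reagent stopped it, and luminescence was read after 20 min.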
On the % scale 0 is the no-effect control and ±100 the full control effect.

C[C@@H]1CCN(C(=O)[C@H](CCCN=C(N)N)NS(=O)(=O)c2cccc3c2NC[C@H](C)C3)[C@@H](C(=O)O)C1
inactive: Potency [1] | Potency [2] | Potency [3] | Potency [4]

CN(C)CCCNCCCN(C)C
active: Potency [1] 20 µM
inactive: Potency [2] | Potency [3] | Potency [4] | Potency [5]

NS(=O)(=O)c1cc(C(=O)O)cc(N2CCCC2)c1Oc1ccccc1
inactive: Potency [1] | Potency [2] | Potency [3] | Potency [4] | Potency [5]

N=C(N)c1ccc2cc(OC(=O)c3ccc(N=C(N)N)cc3)ccc2c1
inactive: Potency [1] | Potency [2] | Potency [3] | Potency [4] | Potency [5]

CC(C)(O)C#CC(C)(C)O
inactive: Potency [1] | Potency [2] | Potency [3] | Potency [4] | Potency [5] | Potency [6]

Cc1cnc(NS(=O)(=O)c2ccc(N)cc2)nc1
inactive: Potency [1] | Potency [2] | Potency [3] | Potency [4] | Potency [5] | Potency [6]

NS(=O)(=O)c1ccccc1Cl
inactive: Potency [1] | Potency [2] | Potency [3] | Potency [4] | Potency [5] | Potency [6]

O=c1cc(CO)occ1O
inactive: Potency [1] | Potency [2] | Potency [3] | Potency [4] | Potency [5] | Potency [6]

O=S(O)CO
inactive: Potency [1] | Potency [2] | Potency [3] | Potency [4] | Potency [5] | Potency [6]

NS(=O)(=O)c1cc(C(=O)NN2C[C@H]3[C@H]4CCC(C4)[C@H]3C2)ccc1Cl
inactive: Potency [1] | Potency [2] | Potency [3] | Potency [4] | Potency [5]

O=C(CCCN1CCN(c2ccccn2)CC1)c1ccc(F)cc1
inactive: Potency [4] | Potency [6]
active: Potency [1] 11 µM | Potency [2] 34.7 µM | Potency [3] 7.76 µM | Potency [5] 6.74 µM

CC1(C)C(O)C(C)(C)C1O (stereo not given)
inactive: Potency [1] | Potency [2] | Potency [3] | Potency [4] | Potency [5] | Potency [6]

CC(=O)N(CC(O)CO)c1c(I)c(C(=O)NCCO)c(I)c(C(=O)NCC(O)CO)c1I (stereo not given)
inactive: Potency [1] | Potency [2] | Potency [3] | Potency [4] | Potency [5]

N[C@@H](C(=O)N[C@@H]1C(=O)N2C(C(=O)O)=C(Cl)CS[C@H]12)c1ccccc1
inactive: activity change, negative = inhibition [1] -15.8% [at 10.5 µM] | activity change, negative = inhibition [2] 33.2% [at 10.5 µM] | activity change, negative = inhibition [3] -2.01% [at 10.5 µM] | activity change, negative = inhibition [4] 7.47% [at 10.5 µM] | activity change, negative = inhibition [5] -6.12% [at 6.97 µM] | activity change, negative = inhibition [6] -15.7% [at 10.5 µM]

Cc1cccc(C)c1NC(=O)C(C)N (stereo not given)
inactive: Potency [1] | Potency [2] | Potency [3] | Potency [4] | Potency [5] | Potency [6]

CCOC(=O)c1cccc(N)c1
active: Potency [4] 5.75 µM
inactive: Potency [1] | Potency [2] | Potency [3] | Potency [5] | Potency [6]

O=C(O)CNC(=O)c1ccc([N+](=O)[O-])cc1
inactive: Potency [1] | Potency [2] | Potency [3] | Potency [4] | Potency [5] | Potency [6]

NCCCNCCSP(=O)(O)O
inactive: activity change, negative = inhibition [1] -0.545% [at 10.5 µM] | activity change, negative = inhibition [2] -2.49% [at 10.5 µM] | activity change, negative = inhibition [3] 10.3% [at 10.5 µM] | activity change, negative = inhibition [4] -21.8% [at 10.5 µM] | activity change, negative = inhibition [5] -1.01% [at 6.97 µM] | activity change, negative = inhibition [6] 5.88% [at 10.5 µM]

CCN(CC)CCNC(=O)c1cc(S(C)(=O)=O)ccc1OC
active: Potency [1] 12.3 µM
inactive: Potency [2] | Potency [3] | Potency [4] | Potency [5] | Potency [6]

Nc1nc2c(ncn2COC(CO)CO)c(=O)[nH]1
inactive: Potency [1] | Potency [2] | Potency [3] | Potency [4] | Potency [5] | Potency [6]

CC(NC(CCc1ccccc1)C(=O)O)C(=O)N1C(=O)N(C)CC1C(=O)O (stereo not given)
inactive: Potency [1] | Potency [2] | Potency [3] | Potency [4] | Potency [5] | Potency [6]

CCSC(=O)N(CC(C)C)CC(C)C
inactive: Potency [1] | Potency [2] | Potency [3] | Potency [4] | Potency [5] | Potency [6]

CC(C)CNCC(C)C
inactive: Potency [1] | Potency [2] | Potency [3] | Potency [4] | Potency [5] | Potency [6]

O=C1OC(=O)C2CCCCC12 (stereo not given)
inactive: Potency [1] | Potency [2] | Potency [3] | Potency [4] | Potency [5] | Potency [6]

N=c1nc(N2CCCCC2)cc(N)n1O
active: Potency [1] 21.9 µM
inactive: Potency [2] | Potency [3] | Potency [4] | Potency [5] | Potency [6]

CCCCCCOC(=O)CCCCC(=O)OCCCCCC
active: Potency [3] 31.7 µM
inactive: Potency [1] | Potency [2] | Potency [4] | Potency [5] | Potency [6]

O=C(O)CCCc1ccccc1
inactive: Potency [1] | Potency [2] | Potency [3] | Potency [4] | Potency [5] | Potency [6]

CN1CC(=O)NC1=N
inactive: Potency [1] | Potency [2] | Potency [3] | Potency [4] | Potency [5] | Potency [6]

O=C1NC(=O)[C@@]2(CCOc3ccc(F)cc32)N1
inactive: Potency [1] | Potency [2] | Potency [3] | Potency [4] | Potency [5]

CC(C)(CC(=O)O)C(=O)O
inactive: Potency [1] | Potency [3] | Potency [5] | Potency [6]
active: Potency [2] 70.3 µM | Potency [4] 12.5 µM

Cc1c(NC(C)C)c(=O)n(-c2ccccc2)n1C
active: Potency [4] 28.8 µM
inactive: Potency [1] | Potency [2] | Potency [3] | Potency [5] | Potency [6]

N[C@H](C(=O)O)c1ccc(O)cc1
inactive: activity change, negative = inhibition [1] -10.2% [at 23.6 µM] | Potency [2] | activity change, negative = inhibition [3] -0.95% [at 23.6 µM] | Potency [4] | activity change, negative = inhibition [5] 1.26% [at 15.8 µM] | activity change, negative = inhibition [6] -17% [at 23.6 µM]

O=c1n(CCO)c(=O)n(CCO)c(=O)n1CCO
inactive: Potency [1] | Potency [2] | Potency [3] | Potency [4] | Potency [5] | Potency [6]
